Test results as given in PubChem BioAssay (NCATS).
Results filed as inconclusive are left out. Where a call stands in place of a potency, no number is given. The source made the active and inactive calls. The call rests on the fitted dose curve; in most records, active means well fitted curve in the direction sought with a large enough effect; inconclusive means small, poorly fitted or top-dose-only effect, or another doubt; inactive means no such curve, though single readings can be large; an effect the other way counts as inactive or inconclusive.

How the values were obtained:
[1] = MultiTox-Fluor Cytotoxicity Assay - LYMP1-003 - Live Cells (AID 962);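 further: cells exposed to compound for 16 hours at 37 °C; cytotoxic hits lower the live-cell protease signal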
Summary of the method: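 Cells plated at 2500 per well and incubated 5 hr; compounds added and incubated 16 hr at 37 C; MultiTox-Fluor reagent added for 60 min at room temperature; fluorescence of liberated AFC measured at 405/510 nm.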

[2] = Cell Viability - LYMP1-003 - Assay at 40 hr (AID 964); further: nearly all actives have a fitted effect of over 60% in size; further: potency means the concentration at half of the fitted maximal effect
Summary of the method: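 This qHTS cytotoxicity screen treats human lymphoblastoid cells (LYMP1-003) with compounds for 40 hr and quantifies cellular ATP via luciferase luminescence.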

[3] = Cell Viability - LYMP2-005 (AID 967); further: potency means the concentration at half of the fitted maximal effect
Summary of the method: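 qHTS viability screen in LYMP2-005 cells: 24 h at 37 C with compound, ATP luminescence via CellTiter-Glo, AC50 from Hill curves.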

[4] = Cell Viability - LYMP2-009 (AID 968); further: nearly all actives have a fitted effect of over 55% in size; further: potency means the concentration at half of the fitted maximal effect
[5] = Cell Viability - LYMP2-011 (AID 969); further: nearly all actives have a fitted effect of over 60% in size; further: potency means the concentration at half of the fitted maximal effect
Summary of the method: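 Acute toxicity is scored as a concentration-dependent drop in intracellular ATP of a human lymphoblastoid line after 24 hr treatment. Values are AC50s modeled with the Hill equation.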

[6] = Cell Viability - LYMP2-013 (AID 970); further: nearly all actives have a fitted effect of over 55% in size; further: potency means the concentration at half of the fitted maximal effect
Summary of the method: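 Acute toxicity was measured in human lymphoblastoid cells (2500/well) exposed to compound titrations for 24 hr, with ATP luminescence (CellTiter-Glo) as read-out and AC50 fitted by Hill equation.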

[7] = Cell Viability - LYMP2-017 (AID 972);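 further: cells exposed to compound for 24 hours at 37 °C; nearly all actives have a fitted effect of over 55% in size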; further: potency means the concentration at half of the fitted maximal effect
Summary of the method: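 Steps: plate 2500 lymphoblastoid cells per well; incubate 5 hr at 37 C; add compound across a concentration series and incubate 24 hr at 37 C; add CellTiter-Glo and read luminescence after 30 min at room temperature; fit Hill curves for AC50.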

[8] = Cell Viability - LYMP2-019 (AID 973); further: nearly all actives have a fitted effect of over 55% in size; further: potency means the concentration at half of the fitted maximal effect
Summary of the method: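 Cells plated at 2500/well and allowed 5 hr at 37 C before compound addition. After 24 hr incubation, CellTiter-Glo reagent was added, plates sat 30 min at room temperature, and luminescence was recorded.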

[9] = Cell Viability - LYMP2-021 (AID 974); further: potency means the concentration at half of the fitted maximal effect
Summary of the method: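 Concentration-response cytotoxicity in a human lymphoblastoid line: 24 hr treatment at 37 C in complete culture medium, tetraoctylammonium bromide as positive control, luminescent ATP quantitation as viability measure.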

[10] = Cell Viability - LYMP2-023 (AID 975); further: potency means the concentration at half of the fitted maximal effect
Summary of the method: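 Concentration-dependent drop in intracellular ATP measures acute cytotoxicity in a human lymphoblastoid line treated for 24 hours in complete culture medium. AC50 values are taken from Hill-equation fits of qHTS data.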

SMILES	outcome [1]	Potency [2]	Potency [3]	Potency [4]	Potency [5]	Potency [6]	Potency [7]	Potency [8]	Potency [9]	Potency [10]
CC1=CCC2CC1C2(C)C (stereo not given)	inactive	inactive	inactive	inactive	inactive	inactive	inactive	inactive	inactive	inactive
C[C@H]1O[C@@H](O[C@H]2[C@@H](O)C[C@H](O[C@H]3[C@@H](O)C[C@H](O[C@H]4CC[C@@]5(C)[C@H](CC[C@@H]6[C@@H]5C[C@@H](O)[C@]5(C)[C@@H](C7=CC(=O)OC7)CC[C@]65O)C4)O[C@@H]3C)O[C@@H]2C)C[C@H](O)[C@@H]1O		0.158 µM (active)					0.251 µM (active)			
C/C=C/C=C/C(=O)O	inactive	inactive	inactive	inactive	inactive	inactive	inactive	inactive	inactive	inactive
Cc1ncc[nH]1	inactive	inactive	inactive	inactive	inactive	inactive	inactive	inactive	inactive	inactive
CCCCC	inactive	inactive	inactive	inactive	inactive	inactive	inactive	inactive	inactive	inactive
CC(C)(C)CC(C)(C)c1ccc(OCCO)cc1	inactive	inactive	inactive	inactive	inactive	inactive	inactive		inactive	inactive
OB(O)O	inactive	inactive	inactive	inactive	inactive	inactive	inactive	inactive	inactive	inactive
CCCCO	inactive	inactive	inactive	inactive	inactive	inactive	inactive	inactive	inactive	inactive
C=C1C(CCl)(CCl)C2(Cl)C(Cl)C(Cl)C1(Cl)C2(Cl)Cl (stereo not given)	inactive			39.8 µM (active)	50.1 µM (active)	50.1 µM (active)	50.1 µM (active)	39.8 µM (active)	50.1 µM (active)	50.1 µM (active)
C[C@H](CCC(=O)O)[C@H]1CC[C@H]2[C@@H]3CC[C@@H]4C[C@H](O)CC[C@]4(C)[C@H]3C[C@H](O)[C@]12C	inactive	inactive		inactive	inactive	inactive	inactive	inactive	inactive	inactive
CCOC(C)OCC	inactive	inactive	inactive	inactive	inactive	inactive	inactive	inactive	inactive	inactive
CC1=CC(=O)NS(=O)(=O)O1	inactive	inactive		inactive	inactive	inactive	inactive	inactive	inactive	inactive
CO	inactive	inactive	inactive	inactive	inactive	inactive	inactive	inactive	inactive	inactive
COC(=O)c1ccccc1O	inactive	inactive	inactive	inactive	inactive	inactive	inactive	inactive	inactive	inactive
O=c1n(CC2CO2)c(=O)n(CC2CO2)c(=O)n1CC1CO1 (stereo not given)	inactive	15.8 µM (active)	20 µM (active)	39.8 µM (active)	39.8 µM (active)	50.1 µM (active)	39.8 µM (active)	39.8 µM (active)	31.6 µM (active)	39.8 µM (active)
c1ccc2ccccc2c1	inactive	inactive	inactive	inactive	inactive	inactive	inactive	inactive	inactive	inactive
CC(C)O	inactive	inactive	inactive	inactive	inactive	inactive	inactive	inactive	inactive	inactive
CO/N=C(/C(=O)N[C@@H]1C(=O)N2C(C(=O)O)=C(COC(N)=O)CS[C@H]12)c1ccco1	inactive	inactive	inactive	inactive	inactive	inactive	inactive	inactive	inactive	inactive
Nc1nccs1	inactive	inactive	inactive	inactive	inactive	inactive	inactive	inactive	inactive	inactive

SMILES	outcome [1]	Potency [2]	Potency [3]	Potency [4]	Potency [5]	Potency [6]	Potency [7]	Potency [8]	Potency [9]	Potency [10]
[O-][N+](=Nc1ccccc1)c1ccccc1	inactive	inactive	inactive	inactive	inactive	inactive	inactive	inactive	inactive	inactive
Cc1ccc(S(=O)(=O)O)cc1C	inactive	inactive	inactive	inactive	inactive	inactive	inactive	inactive	inactive	inactive
NC(N)=O	inactive	inactive	inactive	inactive	inactive	inactive	inactive	inactive	inactive	inactive
ClC(Cl)Cl	inactive	inactive	inactive	inactive	inactive	inactive	inactive	inactive	inactive	inactive
OC[C@H]1O[C@@H]2O[C@H]3[C@H](O)[C@@H](O)[C@@H](O[C@H]4[C@H](O)[C@@H](O)[C@@H](O[C@H]5[C@H](O)[C@@H](O)[C@@H](O[C@H]6[C@H](O)[C@@H](O)[C@@H](O[C@H]7[C@H](O)[C@@H](O)[C@@H](O[C@H]1[C@H](O)[C@H]2O)O[C@@H]7CO)O[C@@H]6CO)O[C@@H]5CO)O[C@@H]4CO)O[C@@H]3CO	inactive	inactive	inactive	inactive	inactive	inactive	inactive	inactive	inactive	inactive
OCl	inactive	inactive	inactive	inactive	inactive	inactive	inactive	inactive	inactive	inactive
OCC(O)CO	inactive	inactive	inactive	inactive	inactive	inactive	inactive	inactive	inactive	inactive
Oc1ccc(/C=C/c2cc(O)cc(O)c2)cc1	inactive			inactive	inactive	inactive	inactive	inactive	inactive	inactive
NCCN	inactive	inactive	inactive	inactive	inactive	inactive	inactive	inactive	inactive	inactive
CC/C=C\C/C=C\C/C=C\CCCCCCCC(=O)O	inactive			50.1 µM (active)			50.1 µM (active)	50.1 µM (active)	50.1 µM (active)	
CC[C@H]1OC(=O)[C@H](C)[C@@H](O[C@H]2C[C@@](C)(OC)[C@@H](O)[C@H](C)O2)[C@H](C)[C@@H](O[C@@H]2O[C@H](C)C[C@H](N(C)C)[C@H]2O)[C@](C)(O)C[C@@H](C)CN(C)[C@H](C)[C@@H](O)[C@]1(C)O	inactive	inactive	inactive	inactive	inactive	inactive	inactive	inactive	inactive	inactive
Nc1ncnc2c1ncn2[C@H]1CC[C@@H](CO)O1	inactive	inactive	inactive	inactive	inactive	inactive	inactive	inactive	inactive	inactive
O=P(O)(O)O	inactive	inactive		inactive	inactive	inactive	inactive	inactive	inactive	inactive
Nc1ccc(N=Nc2ccccc2)c(N)n1	inactive	inactive	inactive	inactive	inactive	inactive	inactive	inactive	inactive	inactive
C[C@H](CCC(=O)O)[C@H]1CC[C@H]2[C@@H]3[C@H](O)C[C@@H]4C[C@H](O)CC[C@]4(C)[C@H]3C[C@H](O)[C@]12C	inactive	inactive	inactive	inactive	inactive	inactive	inactive	inactive	inactive	inactive
Oc1cccc(O)c1O	inactive		inactive		inactive	inactive	inactive	inactive		inactive
OCc1ccccc1	inactive	inactive	inactive	inactive	inactive	inactive	inactive	inactive	inactive	inactive
O.O.O.O.O.O.O.O=S(=O)([O-])[O-].[Co+2]	inactive					inactive	inactive			inactive
